We go through nine molecules from PubChem BioAssay (NCI).

Assay [1] is described as follows: NCI Yeast Anticancer Drug Screen. Data for the rad50 strain (AID 155).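 Further: 0% = growth of vehicle-only cultures of the same strain.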 As to conditions: S. cerevisiae rad50 strain growth inhibition, hits give high values. In outline: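 DNA repair mutant yeast, compound exposure, growth read-out; inhibition is taken relative to vehicle.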
Assay [2] is described as follows: NCI Yeast Anticancer Drug Screen. Data for the mec2-1 strain (AID 157). To be noted: S. cerevisiae mec2-1 strain, hits give high values. Put shortly:
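mec2-1 yeast strain, carrying an alteration in DNA damage repair or cell cycle control, was exposed to compounds; growth inhibition was measured relative to vehicle-treated controls.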

Assay [3] can be described thus: NCI Yeast Anticancer Drug Screen. Data for the sgs1 mgt1 strain (AID 161).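 Further: 0% = growth of cultures given vehicle only.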 As to conditions: S. cerevisiae sgs1 mgt1 strain, hits give high values. Put shortly:
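Growth of a repair-deficient yeast mutant was monitored after compound treatment and expressed as inhibition relative to vehicle-treated cultures.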

The nature of assay [4]: NCI Yeast Anticancer Drug Screen. Data for the cln2 rad14 strain (AID 165).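 Further: 0% = growth equal to vehicle treated cultures.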 As to conditions: S. cerevisiae cln2 rad14 strain, hits give high values. Put shortly: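 Yeast carrying cln2 and rad14 alterations (cell cycle control and DNA damage repair) were exposed to compounds. Growth inhibition was measured against vehicle-treated controls.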
Assay [5] in a line: NCI Yeast Anticancer Drug Screen. Data for the bub3 strain (AID 167). As to conditions: S. cerevisiae bub3 mutant strain, hits give high values. Put shortly: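 In this screen, a yeast mutant lacking normal mitotic checkpoint function is challenged with compound. Relative growth versus vehicle gives the inhibition value.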
The nature of assay [6]: NCI Yeast Anticancer Drug Screen. Data for the mlh1 rad18 strain (AID 175). As to conditions: S. cerevisiae mlh1 rad18 strain growth inhibition, hits give high values. Put shortly:
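Growth inhibition of the yeast strain was measured after compound exposure and expressed relative to vehicle-treated controls. The strain carries defined defects in DNA damage repair.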

Where [7] appears, read: at 5.0 µM (retest, dose inferred, filed as 0.5).
Where [8] appears, read: at 50.0 µM (retest, dose inferred, filed as 5.0).

Each structure is given as a SMILES string. About 79,000 compounds went through this panel and 15% of them were active in at least one assay; those are over-represented in the sample as a whole. Values without a mark were called inactive. The source made the active and inactive calls. No stated cut-off is given here; in the data, active means growth inhibition above about 70%; inactive means the rest.

Take `CC[N+]1=C(/C=C\c2cc(C)c3cccnc3c2O)C(C)(C)c2ccccc21`: the growth inhibition was 0% in assay [1] (setting [7]); 98% (active) in assay [1] (setting [8]); 53.9% in assay [1] (at 50.0 µM); -2% in assay [2] (setting [7]); 98% (active) in assay [2] (setting [8]); 48.7% in assay [2] (at 50.0 µM). The growth inhibition in assay [3] (setting [7]) was -6%; in assay [3] (setting [8]), 98% (active); in assay [3] (at 50.0 µM), 48.1%; in assay [4] (setting [7]) it was -4%; in assay [4] (setting [8]), 98% (active); in assay [4] (at 50.0 µM), 77% (active). Further, the growth inhibition was -5% in assay [5] (setting [7]); 98% (active) in assay [5] (setting [8]); 93.2% (active) in assay [5] (at 50.0 µM); 0% in assay [6] (setting [7]); 97% (active) in assay [6] (setting [8]); 51.7% in assay [6] (at 50.0 µM).

As for `CCOC(=O)N1CCN(CCCOc2ccc(Cl)cc2Cc2ccccc2)CC1`, the growth inhibition in assay [1] (setting [7]) is 29%; in assay [1] (setting [8]) it was 100% (active); in assay [1] (at 50.0 µM) it was 99.7% (active); in assay [2] (setting [7]), 26%; in assay [2] (setting [8]) it was 100% (active); in assay [2] (at 50.0 µM), 99.7% (active). Further, the growth inhibition in assay [3] (setting [7]) is 59%; in assay [3] (setting [8]), 100% (active); in assay [3] (at 50.0 µM), 99.8% (active); in assay [4] (setting [7]), 30%; in assay [4] (setting [8]), 99% (active); in assay [4] (at 50.0 µM), 99.5% (active). For the same molecule, the results for the growth inhibition in assay [5] (setting [7]), in assay [5] (setting [8]) and in assay [5] (at 50.0 µM) were 89% (active), 100% (active) and 99.5% (active), respectively.

As to `COc1cc2c(cc1OC)C(Cl)C(c1ccc(F)cc1)=C2Cl` (stereo unspecified), the growth inhibition in assay [1] (setting [7]) was -23%; in assay [1] (setting [8]) it was 0%; in assay [1] (at 50.0 µM) it was 17.8%; in assay [2] (setting [7]) it was 5%; in assay [2] (setting [8]), 3%; in assay [2] (at 50.0 µM), 10.4%. In addition, the growth inhibition in assay [3] (setting [7]) is -4%; in assay [3] (setting [8]), -3%; in assay [3] (at 50.0 µM), -5.35%; in assay [4] (setting [7]) it was -3%; in assay [4] (setting [8]), 6%; in assay [4] (at 50.0 µM), 10.4%. Also, the growth inhibition is -2% in assay [5] (setting [7]); 4% in assay [5] (setting [8]); 45.2% in assay [5] (at 50.0 µM); 0% in assay [6] (setting [7]); -1% in assay [6] (setting [8]); -3.4% in assay [6] (at 50.0 µM).

For `O/N=C(/C[n+]1csc2ccccc21)c1ccccc1`, the growth inhibition in assay [1] (setting [7]) was -6%; in assay [1] (setting [8]) it was 82% (active); in assay [1] (at 50.0 µM) it was 35.3%; in assay [2] (setting [7]) it was -8%; in assay [2] (setting [8]), 34%; in assay [2] (at 50.0 µM), 79.5% (active). The growth inhibition in assay [3] (setting [7]) was -9%; in assay [3] (setting [8]), 87% (active); in assay [3] (at 50.0 µM) it was 73.7% (active); in assay [4] (setting [7]), -6%; in assay [4] (setting [8]) it was 32%; in assay [4] (at 50.0 µM) it was 37%. Besides, the growth inhibition in assay [5] (setting [7]) was 12%; in assay [5] (setting [8]), 76% (active); in assay [5] (at 50.0 µM), 76.8% (active); in assay [6] (setting [7]), 1%; in assay [6] (setting [8]), 88% (active); in assay [6] (at 50.0 µM), 48%.

In the case of `OC(CNc1ccnc2cc(Cl)ccc12)CNc1ccnc2cc(Cl)ccc12`, the growth inhibition is -2% in assay [1] (setting [7]); 34% in assay [1] (setting [8]); 40% in assay [1] (at 50.0 µM); 0% in assay [2] (setting [7]); 31% in assay [2] (setting [8]); 23.1% in assay [2] (at 50.0 µM). For the same molecule, the growth inhibition was 0% in assay [3] (setting [7]); 46% in assay [3] (setting [8]); 15.6% in assay [3] (at 50.0 µM); -4% in assay [4] (setting [7]); 46% in assay [4] (setting [8]); -21.2% in assay [4] (at 50.0 µM). The growth inhibition in assay [5] (setting [7]) was -2%; in assay [5] (setting [8]) it was 41%; in assay [5] (at 50.0 µM) it was 2.8%; in assay [6] (setting [7]) it was 2%; in assay [6] (setting [8]) it was 60%; in assay [6] (at 50.0 µM) it was 85.7% (active).

In the case of `O=C1C=CC(=O)c2c1oc1ccccc21`, the growth inhibition in assay [1] (setting [7]) is 14%; in assay [1] (setting [8]), 98% (active); in assay [1] (at 50.0 µM) it was 60.7%; in assay [2] (setting [7]), 6%; in assay [2] (setting [8]) it was 99% (active); in assay [2] (at 50.0 µM) it was 19%. Moreover, the growth inhibition in assay [3] (setting [7]) is 13%; in assay [3] (setting [8]), 99% (active); in assay [3] (at 50.0 µM), 16.2%; in assay [4] (setting [7]), 13%; in assay [4] (setting [8]) it was 79% (active); in assay [4] (at 50.0 µM), 48.5%. The growth inhibition is 30% in assay [5] (setting [7]); 98% (active) in assay [5] (setting [8]); 36% in assay [5] (at 50.0 µM); 23% in assay [6] (setting [7]); 98% (active) in assay [6] (setting [8]); 57.8% in assay [6] (at 50.0 µM).

With `O=C(CBr)c1ccc2cc(Br)c3ccccc3c2c1`, the growth inhibition in assay [1] (setting [7]) is 55%; in assay [1] (setting [8]), 94% (active); in assay [1] (at 50.0 µM), 64%; in assay [2] (setting [7]), 84% (active); in assay [2] (setting [8]) it was 96% (active); in assay [2] (at 50.0 µM), 44%. Besides, the growth inhibition in assay [3] (setting [7]) is 98% (active); in assay [3] (setting [8]), 95% (active); in assay [3] (at 50.0 µM), 68.5%; in assay [4] (setting [7]) it was 16%; in assay [4] (setting [8]), 92% (active); in assay [4] (at 50.0 µM) it was 46.1%. In addition, the growth inhibition is 81% (active) in assay [5] (setting [7]); 94% (active) in assay [5] (setting [8]); 41.1% in assay [5] (at 50.0 µM); 83% (active) in assay [6] (setting [7]); 95% (active) in assay [6] (setting [8]); 61% in assay [6] (at 50.0 µM).

For the molecule `O=C(/C=C/C(=O)OCCCl)OCCCl`, the growth inhibition in assay [1] (setting [7]) was 5%; in assay [1] (setting [8]), 95% (active); in assay [1] (at 50.0 µM), 69.2%; in assay [2] (setting [7]), -24%; in assay [2] (setting [8]), 85% (active); in assay [2] (at 50.0 µM) it was 82.2% (active). Moreover, the growth inhibition in assay [3] (setting [7]) is 4%; in assay [3] (setting [8]), 62%; in assay [3] (at 50.0 µM), 92.5% (active); in assay [4] (setting [7]) it was 4%; in assay [4] (setting [8]), 27%; in assay [4] (at 50.0 µM), -22.8%. For the same molecule, the results for the growth inhibition in assay [5] (setting [7]), in assay [5] (setting [8]) and in assay [5] (at 50.0 µM) were 46%, 91% (active) and 71.2% (active), respectively.

In the case of `NC(=O)c1nnn(Cc2cc(Cl)c(C(=O)c3ccc(Cl)cc3)c(Cl)c2)c1N`, the growth inhibition was 2% in assay [1] (setting [7]); 98% (active) in assay [1] (setting [8]); 57.2% in assay [1] (at 50.0 µM); 3% in assay [2] (setting [7]); 99% (active) in assay [2] (setting [8]); 98.9% (active) in assay [2] (at 50.0 µM). In addition, the growth inhibition is 2% in assay [3] (setting [7]); 99% (active) in assay [3] (setting [8]); 50.3% in assay [3] (at 50.0 µM); 1% in assay [4] (setting [7]); 98% (active) in assay [4] (setting [8]); 98.6% (active) in assay [4] (at 50.0 µM). The growth inhibition in assay [5] (setting [7]) was 5%; in assay [5] (setting [8]), 99% (active); in assay [5] (at 50.0 µM) it was 98.8% (active); in assay [6] (setting [7]) it was 13%; in assay [6] (setting [8]), 94% (active); in assay [6] (at 50.0 µM), 98.8% (active).
